We go through 40 sequences from the supplement of paper PMC6555819.

The subject of this assay is VDR:RXRa (NR concentration 270 nM, RXRa partner concentration 90 nM). Put plainly: PBM binding z-score (relative to random genomic background probes); higher = stronger binding; sequences stand for … in GC…GCGATTGACAGCGTAGAATGAAGG
Here is the method:
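Protein-binding microarray (Agilent 4x180K custom design, double-stranded 60-nt probes: 5' GC cap, 34-nt variable region, 24-nt constant primer region; full probe sequence given). Purified or IVT nuclear receptor:RXRα heterodimers (3:1 NR:RXRα, mostly 270:90 nM) or homodimers were incubated for 1 h in PBS with 2% milk and no ligand, then detected with Alexa488 antibodies. Fluorescence from o1-orientation probes (~5 replicates averaged) was converted to z-scores against 500 random hg19 background probes. Variable regions are seed direct-repeat (DR0–DR5) sites, all their single-nucleotide variants and half-site ablations.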
ACTAGTTGGTCAGCCGAGGTCACACACAATTCGG: the PBM binding z-score was determined as 4.66.

The sequence CTCGAAAGGTCGTGCTGAGGTGAGTATACCAAAC came in with a PBM binding z-score of 3.85.

Regarding CCTACTGGGCCACGAAACGTCATTGATTCAGTGA, the PBM binding z-score is -0.697.

In the case of AGTCAAAGTTCACTAGGTAACATAAGATTCAGCT, the PBM binding z-score was 4.14.

Regarding CCTAGTTGGTCATGGTCACACACGCTATAGGTAC, the PBM binding z-score was 0.655.

For the sequence TCATATAGGTAAACAGGTGAATGTCCGTAAGTTA, the PBM binding z-score is 0.948.

In the case of TCCATTAGTTGATTAGGGCAACCGAAACAGCGGA, the PBM binding z-score is 0.545.

TCATATAGGTAAAAAGGTGAAAGTCCGTAAGTTA gave a PBM binding z-score of 1.61.

For ATCTGTAGGTTAAGGGTCATTCAGGTTGGTTCGC, the PBM binding z-score was 5.77.

Consider AATCCAGGGTCATCGTAGGCCAGAGTACGCACAG, for which the PBM binding z-score was 5.32.

As for CCTATTATTTGACCATAAGGGCAACCGAAGCTCG, the PBM binding z-score was found to be 1.28.

ACTAGCTGGCCAAGGGTCACTCAAGATTAGTCCG gave a PBM binding z-score of 2.59.

TCTGTTAGGTCAACGATGGTCAGCTAATCTGCTA showed a PBM binding z-score of 2.46.

The sequence TCGAGTAGGTCAGGGGCATTCAGAATGGCGTCGA came in with a PBM binding z-score of 1.55.

In turn, CCTAGCAGGCCAAGCTGGGTCACTCAAGGCTTGA gave a PBM binding z-score of 0.17.

In turn, ATCCCTAGGTAAAGATAGTTCAGTGAATGCAAAT had a PBM binding z-score of 0.829.

Take CGAACTAGGCCATTGACAGGACAGTGAATAGTAA: the PBM binding z-score is -0.259.

CCTAGTTGGTCACGGTCACACACGCTATAGGTAC gave a PBM binding z-score of 1.12.

ACTCGGAGCACAAAGGTCAGAGCTACGCCAGTGA: the PBM binding z-score is 3.58.

As to ATGTCTAGGTAAAAGTTCAGTGAATCCCGAGGAT, the PBM binding z-score turned out to be 1.3.

GATACAGGGTCATGGCCAGAGTACGCGTATTGAT came in with a PBM binding z-score of 4.83.

Sequence CGAACTAGGTCAGCCAGGACAGTGAATACATTGA returned a PBM binding z-score of 3.1.

Sequence GATAAAGGGTCAAGGCCAGAGTACGCGTATTGAT registered a PBM binding z-score of 4.56.

Sequence CAAACTAGGGCACCGGAAGGTCAAAGTCCGCATG came in with a PBM binding z-score of 3.69.

In turn, GTACCAAGGTGAATAGGTCCTTGATGAGTAGGCG returned a PBM binding z-score of 0.968.

As to CCTATTAGTTGACCCTAAGGGCAACCGAAGCTCG, the PBM binding z-score is 3.74.

Regarding CCTAGTTGGTCTAGGTCACACACGCTATAGGTAC, the PBM binding z-score was 1.42.

Consider CAAACTAGGTCACAGAGGTCACAGTCCGTGCGTA, for which the PBM binding z-score turned out to be 7.66.

In the case of AGAATGAGGTTATACGTTGATCAGGGAAGAAAGT, the PBM binding z-score was 1.39.

GCATATAGGTAATACAAGGTGAAATTCCGATTGT: the PBM binding z-score amounted to 0.179.

The sequence TCCAGTTGGTCAAAGGTCACACACTCGAAATGCG gave a PBM binding z-score of 5.31.

Consider CGTCCCAGGTCAATGCTAGGTCAGTGAAAGCATT, for which the PBM binding z-score worked out at 3.68.

For the sequence ACATGTAGGTTAGCTGGGGTCATTCAGACTAGGC, the PBM binding z-score was determined as 6.43.

Consider CCTAGCAGGCCAGGGTCACTCTAGCATTTCGCTT, for which the PBM binding z-score stood at 2.45.

Take GGAACGAGGGCAAAGTTGATATCATCTGTCGACG: the PBM binding z-score was determined as 1.34.

As for CCTGCTAGGTCAATGGTGAGCTAAAGCAGCTCGC, the PBM binding z-score worked out at 0.217.

In turn, AATACACGGTCATCGTAGGCCAGAGTACGCACAG displayed a PBM binding z-score of 0.576.

Regarding ATAACGAGGGCACGCTGAGTTGATAGCAGAGTAG, the PBM binding z-score amounted to 2.27.

In the case of CATACAGGGTCAGCTAGCCCAGAGTAGGGACGGC, the PBM binding z-score came out at 2.52.

On to AGTCTAAGTTCACTAGGTAACGTAAGATTCAGCT, for which the PBM binding z-score amounted to 3.59.
